# KKLEB tox = cytotoxicity in KKLEB CF airway cells, primary screen, cytotoxicity control for CF NF-kB inhibitor project, cell-based, uHTS, fluorescence assay plates; KKLEB CF airway cells viability, ATPlite luminescence, overnight; active compounds read low; cells stimulated with P. aeruginosa culture filtrate; activity change (cytotoxicity), % at 5 µM; 360,000 compounds, 0.36% hits; AID 602141, 2011;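 active = corrected activity change at or below -50% at 5 µM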
# HSP90 inh = HSP90 inhibitors, primary screen, cell lysate, luminescence; AID 1789, 2009; Rabbit reticulocyte lysate, luciferase refolding luminescence, 3 h; Heat shock protein HSP 90 (rabbit reticulocyte lysate; luciferase refolding); inhibition, % at 5.6 µM; 290,000 compounds, 0.91% hits;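 active = inhibition above the screen-wide mean plus 3 SD, computed separately per campaign, cut at about 16% in these data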;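 note: 0% = DMSO wells and 100% = 60 µM geldanamycin wells; inhibitors lower the luminescence because luciferase stays unfolded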
# LGR2 antag = inhibitors of bursicon-induced LGR2 CRE-luciferase signal, primary screen, cell-based, HEK293, CRE-luciferase reporter, bursicon stimulation; Drosophila bursicon receptor LGR2 (rickets); bursicon-stimulated, 4 h; inhibition, % at 9.99 µM; 380,000 compounds, 0.35% hits; AID 720647, 2013;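 active = drop in luminescence signal, shown as inhibition above about 50% in the replicate tests, limit read from the data, passing the limit was not always enough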;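 note: agonist challenge used bursicon conditioned medium at about half maximal strength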
# CF NFkB block = inhibitors of PAF-induced NF-kB signaling, primary screen, cell-based, GFP fluorescence, uHTS; 360,000 compounds, 0.86% hits; AID 588850, 2011; KKLEB NF-kB-GFP reporter, GFP fluorescence overnight; inhibition, % at 5 µM;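 active = at least 50% inhibition at 5 µM, scaled per plate between neutral and stimulator controls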;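 note: PAF is a Pseudomonas aeruginosa culture filtrate used as stimulus; plate controls were PAF-stimulated DMSO wells for no effect and unstimulated DMSO wells for full effect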
# Peg3 promoter = Peg3 promoter-driven luciferase inhibitors, primary screen, cell-based, HeLa, luciferase luminescence; HeLa PEG-Prom luciferase reporter, overnight; inhibition, % at 20 µM; 360,000 compounds, 1.7% hits;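 active = inhibition of at least 50% at 20 µM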
# Mdm2-MdmX inh = inhibitors of human Mdm2-MdmX association, primary screen, cell-based, luminescence, split luciferase, SaOS-2, uHTS. Protein Mdm4 (Homo sapiens) + E3 ubiquitin-protein ligase Mdm2 (Homo sapiens), …. SaOS-2 split-luciferase Mdm2/MdmX complementation. inhibition, % at 8 µM. 330,000 compounds, 3% hits. AID 485346, 2010;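 active = inhibition of at least 50% at 8 µM in the primary screen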
# HSP90 inh confirm = HSP90 inhibitors, confirmation, cell lysate, luminescence | shares compounds with HSP90 inh | rabbit reticulocyte lysate, luciferase refolding luminescence, 3 h | inhibition, % at 5.9 µM | 2,300 compounds, 64% hits | AID 1846, 2009; in the data active = inhibition above about 18%;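 note: 0% = vehicle wells and 100% = reference inhibitor wells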
# luciferase ctr = firefly luciferase inhibitors, HSP90 counter-screen, confirmation, artefact control for HSP90 inhibitor project, biochemical, luminescence, triplicate | AID 1847, 2009 | 2,300 compounds, 48% hits | inhibition, % at 5.9 µM | purified native firefly luciferase | shares compounds with HSP90 inh;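 active = inhibition above the mean inhibition of all tested sample wells plus 3 SD, cut at about 10% in these data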;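 note: 0% = DMSO with luciferase and 100% = wells lacking luciferase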
# Target sequence (P08659 whole entry, looked up): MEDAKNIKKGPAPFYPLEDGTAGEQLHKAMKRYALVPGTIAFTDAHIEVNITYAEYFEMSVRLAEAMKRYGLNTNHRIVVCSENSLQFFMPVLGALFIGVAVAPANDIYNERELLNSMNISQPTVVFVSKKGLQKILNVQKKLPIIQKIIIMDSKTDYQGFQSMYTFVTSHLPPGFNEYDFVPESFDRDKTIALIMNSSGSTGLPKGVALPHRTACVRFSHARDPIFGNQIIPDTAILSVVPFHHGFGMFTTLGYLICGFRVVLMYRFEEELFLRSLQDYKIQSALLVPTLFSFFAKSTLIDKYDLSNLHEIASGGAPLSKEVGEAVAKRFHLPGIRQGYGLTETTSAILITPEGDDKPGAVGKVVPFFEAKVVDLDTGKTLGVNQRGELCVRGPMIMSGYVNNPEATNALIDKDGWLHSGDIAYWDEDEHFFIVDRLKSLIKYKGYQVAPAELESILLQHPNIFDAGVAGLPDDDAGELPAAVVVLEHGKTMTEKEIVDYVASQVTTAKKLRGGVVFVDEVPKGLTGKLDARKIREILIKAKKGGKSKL
# * hit, by the source's call; / = not tested or not shown. Compounds with a hit are over-represented: about 3.6% of the library has one in this group of screens.
SMILES,KKLEB tox,HSP90 inh,LGR2 antag,CF NFkB block,Peg3 promoter,Mdm2-MdmX inh,HSP90 inh confirm,luciferase ctr
O=S(=O)(Cc1ccccc1)N(O)c1ccccc1,6.7,88.5*,0.3,-13.5,13.0,3.6,91.6*,-0.1
N#Cc1cc2ccccc2nc1N,5.5,20.0*,1.8,-3.4,3.9,19.3,3.2,-0.7
Cc1nc2cc(NC(=O)Nc3ccccc3Cl)ccc2n1C,-18.0,31.9*,50.6*,-37.1,-24.7,-95.2,58.9*,38.4*
C(=NN1CCCCCC1)c1cccc2ccccc12,-13.4,/,/,-0.5,-111.6,/,/,/
O=c1c2ccccc2nc2c3ccccc3cnn12,-11.8,0.9,-1.8,-142.9,-170.3,-32.5,/,/
COc1ccc(C(=O)Nn2c(SCC(=O)NCc3ccccc3)nc3ccccc3c2=O)cc1,-2.8,68.3*,/,-0.2,-14.2,37.7,49.5*,49.0*
Cc1cc(C(=O)N/N=C/c2ccc3ccccc3c2)n[nH]1,1.9,35.5*,-13.8,26.9,-116.3,8.0,-9.6,-26.8
COc1cc(CC(=O)NCc2ccc3c(c2)OCO3)cc(OC)c1OC,-3.6,-0.3,/,4.3,17.5,27.2,/,/
CC(C)c1ccc(NC(=S)Nc2cccc3ccccc23)cc1,19.9,21.2*,16.4,-4.0,-88.2,-13.3,19.3*,-20.6
COc1ccc(CNC(=O)COC(=O)c2ccco2)cc1,9.8,51.0*,5.6,-32.9,8.1,16.7,-6.7,-9.0
O=C(O)c1cc(-c2ccc3c(c2)OCCO3)n[nH]1,-6.0,-2.9,-11.2,11.2,0.3,-10.9,/,/
CCN(CC)c1ccc2cc(C(C)=O)c(=O)oc2c1,-7.9,-0.1,-27.1,9.4,-90.2,-36.1,/,/
Brc1ccc(-c2ncc3ccccn23)cc1,9.5,27.2*,-23.7,4.0,-8.1,-54.5,0.7,-12.3
COC(=O)c1cccc(NC(=O)NC(=O)c2ccccc2Cl)c1,-25.4,28.9*,-2.1,-5.1,-1.0,26.6,71.3*,16.1*
COc1ccc(/C=N/N=C2/NC(=O)CC(C(=O)O)S2)cc1 (configuration not stated),-13.3,23.2*,10.8,16.1,4.7,0.0,36.3*,-14.8
COc1ccc(C(=O)N[C@H](C(=O)NCc2ccco2)C(C)C)cc1,-1.9,3.4,13.0,3.6,8.3,-3.7,/,/
O=C(Nc1ccc(N2CCCCC2)cc1)c1cncc(Br)c1,-3.7,-1.9,/,31.3,-287.9,-52.0,/,/
O=C(NCCS(=O)(=O)NCc1ccccc1)c1ccc2c(c1)OCO2,4.9,/,-9.3,21.4,5.0,24.7,/,/
C/C(=N\NC(=O)c1ccc(N/N=C(\C)c2ccc(O)cc2)cc1)c1ccc(O)cc1,4.6,26.8*,-15.5,-5.7,-9.8,34.8,3.5,-16.6
O=C(COC(=O)c1ccc(N2CCCC2=O)cc1)c1ccccc1,-2.4,18.3*,-40.7,-1.5,-224.5,-59.9,27.3*,-23.0
Cc1ccc(NC(=O)N2CCc3ccccc32)cc1C,-11.9,18.4*,-45.1,-11.2,-141.4,-202.4,37.1*,16.6*
CS(=O)(=O)N1CC(=O)N2[C@H](C1)[C@H](c1ccc(C#Cc3ccccc3)cc1)[C@@H]2CO,/,/,-0.4,/,/,/,/,/
O=C(Nc1ccc(Br)cn1)c1coc(=O)c(Br)c1,4.0,29.7*,/,5.5,7.1,-1.0,20.8*,-5.7
Cc1nc(NC(=O)c2ccccc2)sc1-c1csc(Nc2ccc(Cl)cc2)n1,/,36.5*,/,/,/,-38.7,25.7*,-18.6
COc1ccc2c(c1)c1nc3ccccc3nc1n2Cc1ccc(OC(C)C)c(OC)c1,-23.1,0.3,-9.4,7.4,11.5,-18.6,/,/
SMILES,KKLEB tox,HSP90 inh,LGR2 antag,CF NFkB block,Peg3 promoter,Mdm2-MdmX inh,HSP90 inh confirm,luciferase ctr
Cc1nc(CS(=O)(=O)c2ccc(Cl)cc2)sc1C(=O)O,-3.9,32.5*,-2.9,-11.0,9.9,24.6,48.7*,0.7
Cc1cc(C)n(-c2ncnc3sc4c(c23)CC(C)CC4)n1 (configuration not stated),13.4,-0.7,/,-28.4,15.7,35.4,/,/
COc1ccc(NC(=O)N(C)C[C@@H]2Oc3ccc(NC(=O)C4CCCCC4)cc3C(=O)N([C@H](C)CO)C[C@H]2C)cc1,/,/,-2.5,/,/,/,/,/
C[C@H]1CN([C@@H](C)CO)C(=O)c2cc(NS(=O)(=O)c3cn(C)cn3)ccc2O[C@@H]1CN(C)C,/,/,12.2,/,/,/,/,/
N#Cc1nc(-c2cccc3ccccc23)oc1N1CCCCC1,-1.7,21.2*,/,-9.7,-134.3,-88.8,-0.4,-12.2
CO[C@H]1CN(C)C(=O)c2cc(NC(=O)NC(C)C)ccc2OC[C@@H](C)N(C)C[C@H]1C,/,/,5.6,/,/,/,/,/
Cc1nc(NC(=O)c2ccco2)sc1-c1csc(Nc2ccc(Cl)cc2)n1,-3.2,18.6*,/,37.7,35.2,19.1,5.3,-23.6
C[C@@H]1CN([C@H](C)CO)C(=O)c2cc(-c3ccccc3)cnc2O[C@@H]1CN(C)C(=O)c1cccnc1,/,/,7.1,/,/,/,/,/
CCN(C=NC1=NN(c2cccc(C(F)(F)F)c2)CC1)CC,-0.4,21.9*,-30.2,1.1,-66.9,6.0,-1.5,-10.6
CN(C)C(=O)c1cccc(-c2ccc3c(c2)[C@@H]2[C@@H](CCN2C(=O)C2CCOCC2)[C@H](CO)N3)c1,/,/,-7.6,/,/,/,/,/
Cc1ccc(-c2cn(-c3ccccc3)c(=S)[nH]2)cc1C,-23.0,18.8*,-24.6,-1.3,-111.8,-118.2,27.4*,14.6*
CC(=O)N(C)C[C@H]1Oc2ncc(-c3ccccc3C)cc2C(=O)N([C@@H](C)CO)C[C@H]1C,/,/,0.3,/,/,/,/,/
COc1ccc(-c2cn3cc(C(=O)NN)ccc3n2)cc1,11.7,43.3*,-46.8,-6.0,-138.1,-20.9,24.1*,-12.2
Cc1nc(SCC(=O)NCC2CCCO2)c2c3c(sc2n1)CCC3 (configuration not stated),-4.3,-2.2,-3.3,-4.1,4.0,24.1,/,/
Cc1ccc(SCC(=O)NCCC2=CCCCC2)cc1,-7.4,0.9,/,11.8,-93.8,-12.1,/,/
Cc1ccc(-c2csc(Nc3ccccn3)n2)cc1,-9.8,18.8*,81.5*,-8.5,-18.4,-115.3,26.3*,17.1*
O=C(Nc1cccc(C(=O)O)c1)Nc1ccccc1Cl,-5.6,76.6*,70.4*,2.3,-8.8,7.0,73.6*,71.3*

# Screening data: PubChem, several laboratories
